# Among all 310,000 compounds or so, about 2,200 (0.71%) showed an effect of 50% or more. Effects have a minus sign here. The list comes from a sample in which strong results are over-represented; it also holds similar structures and randomly drawn compounds.
# Biological target: human ether-à-go-go-related gene (hERG) potassium channel (human, UniProt Q12809)
# Test: primary screen, population patch clamp on CHO cells stably expressing hERG; higher = less effect of the substance
# Chain of human ether-à-go-go-related gene (hERG) potassium channel (Q12809 whole entry, looked up): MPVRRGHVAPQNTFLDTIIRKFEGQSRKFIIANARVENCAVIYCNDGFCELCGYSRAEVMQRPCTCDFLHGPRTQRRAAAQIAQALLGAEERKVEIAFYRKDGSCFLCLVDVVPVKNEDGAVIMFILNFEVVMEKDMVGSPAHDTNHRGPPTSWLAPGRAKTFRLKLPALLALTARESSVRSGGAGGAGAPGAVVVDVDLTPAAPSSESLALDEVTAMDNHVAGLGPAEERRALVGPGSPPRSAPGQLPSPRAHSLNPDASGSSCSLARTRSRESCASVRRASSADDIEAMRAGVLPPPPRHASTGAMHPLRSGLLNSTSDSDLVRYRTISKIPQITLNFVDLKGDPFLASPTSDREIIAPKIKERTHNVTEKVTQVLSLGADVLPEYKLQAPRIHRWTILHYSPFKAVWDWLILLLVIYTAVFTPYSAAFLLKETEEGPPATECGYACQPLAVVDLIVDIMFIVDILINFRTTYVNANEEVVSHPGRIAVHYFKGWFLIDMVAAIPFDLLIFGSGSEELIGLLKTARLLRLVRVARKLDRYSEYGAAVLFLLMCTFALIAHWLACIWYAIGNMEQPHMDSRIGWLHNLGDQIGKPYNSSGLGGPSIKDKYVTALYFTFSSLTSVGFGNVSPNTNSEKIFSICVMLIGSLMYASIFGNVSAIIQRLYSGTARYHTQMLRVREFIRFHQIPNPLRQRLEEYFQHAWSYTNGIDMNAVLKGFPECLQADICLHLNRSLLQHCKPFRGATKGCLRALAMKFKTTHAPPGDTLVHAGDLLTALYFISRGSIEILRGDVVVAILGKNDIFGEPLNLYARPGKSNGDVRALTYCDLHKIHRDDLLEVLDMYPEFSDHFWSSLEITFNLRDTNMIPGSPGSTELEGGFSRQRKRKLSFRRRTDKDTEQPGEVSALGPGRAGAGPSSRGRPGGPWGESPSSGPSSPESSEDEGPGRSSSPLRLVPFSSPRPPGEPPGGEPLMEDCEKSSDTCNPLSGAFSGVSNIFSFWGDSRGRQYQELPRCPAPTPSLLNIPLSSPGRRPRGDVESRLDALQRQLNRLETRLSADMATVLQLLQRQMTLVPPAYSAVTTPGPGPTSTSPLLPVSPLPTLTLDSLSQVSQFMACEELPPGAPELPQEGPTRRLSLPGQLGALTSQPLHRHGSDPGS
row,SMILES,"hERG current change (%, negative = inhibition) at 1uM [%]"
1,O=C(c1ccc2c(c1)OCCO2)C1CCN(C(=O)c2ccc(F)c(F)c2)CC1,2.71
2,O=C(CCc1ccccc1)Nc1ccc2ccccc2n1,-2.39
3,CCOC(=O)N1CCN(C(=O)/C(=C/c2cccs2)NC(=O)c2cccs2)CC1,-6.55
4,OCC1(Cc2ccccc2)CCN(Cc2cnn(-c3ccccc3F)c2)CC1,-4.22
5,COc1ccc(S(=O)(=O)NCC(c2cccnc2)N2CCN(Cc3ccccc3)CC2)cc1C (centres unmarked),-65.5
6,COCCn1c(=N)c(C(=O)NCCc2ccccc2)cc2c(=O)n3cccc(C)c3nc21,-86.1
7,Cc1cc(N2CCN(c3ccc(C(F)(F)F)cc3[N+](=O)[O-])CC2)c2ccccc2n1,-64.2
8,COC(=O)C1C(=O)C2=C(CC1C)NC(C)=C(C(=O)OCc1ccc(OC)cc1)C2c1ccc(C)o1 (centres unmarked),0.03
9,COC(=O)c1ccc(N2C(=O)CC(N(C)Cc3ccccc3)C2=O)cc1 (centres unmarked),13.1
10,CCC(=O)/C=C1\Sc2ccccc2N1CC,4.38
11,Cl.c1ccc(CCCN2CCN(CCOC(c3ccccc3)c3ccccc3)CC2)cc1,-41.9
12,O=C(Nc1ccon1)C1CCN(S(=O)(=O)c2cccs2)CC1,-4.01
13,C[C@H]1CN=C2N(CCNC(=O)CCC3CCCCC3)[C@H](Cc3ccc(O)cc3)CN21,14.3
14,COc1ccc(/C=C/C(=O)Oc2ccc(C)cc2)cc1,1.29
15,CCOC(=O)c1c(CN2CCN(c3ccccc3)CC2)oc2ccc(O)cc12,12.6
16,COc1ccc(CN(C)CC(O)COC(c2ccc(OC)cc2)c2ccc(OC)cc2)cc1 (centres unmarked),-80.8
17,COc1ccc(OCC(=O)Nc2c(C(=O)N3CCN(C)CC3)oc3ccccc23)cc1,-15
18,COc1ccc(-c2coc3c(C)c4oc(=O)c(CCC(=O)O)c(C)c4cc23)cc1,6.19
19,CCc1cc(=O)oc2c(C)c(OCC(=O)NCCCn3ccnc3)ccc12,5.28
20,Cc1oc(-c2ccccc2F)nc1CN1CCC(C(=O)NCCC2=CCCCC2)CC1,-51.1
21,CC(=O)N1CCN(CCN=CC2=C(O)CC(c3cccs3)CC2=O)CC1 (centres unmarked),10.4
22,CN/C=C(/Cl)P(=O)(OC(C)C)OC(C)C,11

row,SMILES,"hERG current change (%, negative = inhibition) at 1uM [%]"
1,COc1ccccc1N(CC(O)CN1CCCCC1)S(=O)(=O)c1ccc(C)cc1 (centres unmarked),2.61
2,COc1ccccc1/C=c1\sc2nc(-c3ccco3)nn2c1=O,17.5
3,COc1cc(/C=N/N2CCN(Cc3ccc(Cl)cc3)CC2)cc(Br)c1O,9.38
4,O=C(c1cc2ccccc2oc1=O)N(Cc1cccs1)Cc1ccccc1Cl,2.42
5,O=C(O)C(=O)O.c1ccc(-c2ccccc2OCCOCCN2CCCCC2)cc1,-18.9
6,COCCN1C(=O)N[C@H](c2cccc(C(F)(F)F)c2)C(C(=O)OC)=C1C,5.44
7,COc1c2c(cc3oc(=O)c4c5ccc(O)cc5oc4c13)OC(C)(C)CC2,17.1
8,O=C(Nc1cc(C(=O)N2CCCC2)ccc1N1CCCC1)C1CC1,-1.85
9,Cc1ccccc1OCCN=Cc1c(O)n(C)c(=O)n(C)c1=O,10.2
10,O=C(CN1CCN(S(=O)(=O)c2ccccc2)CC1)Nc1ccccc1C(=O)NC1CC1,1.22
11,Cc1ccc(N2C(=O)C(CN3CCCCC3)C2c2ccccc2)cc1 (centres unmarked),-4.6
12,COc1cccc(NC(=O)NCCCCc2ccccc2)c1,-0.169
13,Cc1ccc(S(=O)(=O)N2CCN(S(=O)(=O)c3ccc(C)cc3)C2c2ccccc2)cc1,3.23
14,O=C(COC(=O)C1(c2ccc(F)cc2)CCCC1)Nc1ncc(C(F)(F)F)cc1Cl,2.97
15,CCCCCc1nnc(NC(=O)C2=COCCO2)s1,6.91
16,CCN1CCN(CC(O)COC(c2ccccc2)c2ccccc2)CC1 (centres unmarked),7.15
17,CCC(CCC(=O)Nc1ccn(-c2ccccc2)n1)C(=O)O (centres unmarked),7.09
18,COc1ccc(C(=O)N2CCN(c3cccc(Cl)c3)CC2)cc1S(=O)(=O)NC1CC1,-79.6
19,O=C(NCCCCc1ccccc1)C12CN(Cc3ccccc3)CC1C(c1cccc([N+](=O)[O-])c1)=NO2 (centres unmarked),10.9
20,CCCN1C2CCCC1CC(NC(=S)Nc1cc(C)cc(C)c1)C2 (centres unmarked),-81.4
21,CCn1cc(C(=O)NCCCN2CCCC(C)C2)c(=O)c2cc(S(=O)(=O)N3CCc4ccccc4C3)ccc21 (centres unmarked),-64.2
22,O=C(Nc1cccc(Cl)c1N1CCOCC1)c1ccco1,4.55

row,SMILES,"hERG current change (%, negative = inhibition) at 1uM [%]"
1,COc1cc2c(cc1OC)C(C)N(CCc1ccc(Cl)cc1)CC2.O=C(O)/C=C\C(=O)O (centres unmarked),-39.9
2,COc1ccc(C2C(C(=O)N3CCN(c4ccccn4)CC3)CC(=O)N2c2ccc(OC)cc2)cc1 (centres unmarked),-50.6
3,CC1CCC(C(C)C)C(OC(=O)COC(=O)c2ccccc2N)C1 (centres unmarked),4.58
4,COc1ccc(N2CCN(C(=O)c3cccc(Br)c3)CC2)c([N+](=O)[O-])c1,-85.9
5,Cc1nc2ccccc2n1C1CCN(CC(=O)NCc2ccc(F)cc2)CC1,-23.3
6,CCOC(=O)CSc1ncnc2c(C(=O)OCC)c3n(c12)CCC3,-10.4
7,N#Cc1cc2c(nc1SCC(=O)NCc1ccc3c(c1)OCO3)CCCCC2,1.91
8,OCCCNc1ncnc2sc3c(c12)CCN(Cc1ccccc1)C3,7.54
9,CSCC(=O)N1CCCC(N2CCN(c3ccc(F)cc3)CC2)C1 (centres unmarked),0.918
10,CC1CCN(CCc2nc3cc(NS(=O)(=O)c4ccc(F)cc4)ccc3n2C)CC1,-54.8
11,O=C(c1ccc(OC2CCN(C/C=C/c3ccccc3)CC2)cc1)N1CCCC1,-27.1
12,O=[N+]([O-])c1ccc(-n2nncc2-c2ccccc2)cc1,0.0452
13,Cl.OC(CN1C2=NCCCN2c2ccccc21)c1ccc2c(c1)OCO2 (centres unmarked),-68.6
14,Cc1cccc2[nH]c3c(N4CCN(C(=O)c5ccco5)CC4)ncnc3c12,-5.77
15,O=C1N(C2CCCC2)C[C@@H]2C[C@@H](c3cccn3-c3nccs3)N3CCC[C@@]123,-60.3
16,COc1cc(NS(C)(=O)=O)ccc1Nc1c2ccccc2nc2ccccc12.Cl,-59.7
17,O=C(c1cc(F)ccc1F)C1CCCN(C(=O)CSc2ccccn2)C1 (centres unmarked),-3.1
18,C=CCn1c(SCC(=O)N2CCN(c3ccc(F)cc3)CC2)nnc1-c1ccco1,-67
19,CC(C)CNc1c2c(nc3ccccc13)CCC2.Cl,-33.5
20,CC(C)OP(=O)(OC(C)C)C(Nc1ccccc1)c1cccc([N+](=O)[O-])c1 (centres unmarked),12
21,Cc1occc1-c1nnc(SCC(=O)NCc2cccs2)n1-c1ccc(F)cc1,-14
22,O=C(O)c1nn(-c2cccc(C(F)(F)F)c2)ccc1=O,15.1

row,SMILES,"hERG current change (%, negative = inhibition) at 1uM [%]"
1,CC1CC(C)CN(c2cc(=O)n(Cc3ccc(F)cc3)c(=O)[nH]2)C1 (centres unmarked),17.9
2,CCN1CCN(CCNC(=O)C2CCCN(Cc3nc(-c4cccc(Cl)c4)oc3C)C2)CC1 (centres unmarked),3.86
3,COC(=O)c1cc(S(=O)(=O)Nc2ccc(C)c(F)c2)c[nH]1,-3.6
4,O=C(c1ccco1)N1CCN(C(=O)C2CC(c3ccc(Cl)cc3)=NO2)CC1 (centres unmarked),-66.5
5,CC1(c2ccc(OC(F)F)cc2)NC(=O)N(CC(=O)Nc2ccccc2)C1=O (centres unmarked),-26.2
6,COCCOc1cnn(-c2cc(Oc3ccc(C)cc3)ncn2)c(=O)c1Cl,7.88
7,CCOCCCN(C)C1CCN(C(=O)c2oc3ccccc3c2NC(=O)c2ccc([N+](=O)[O-])cc2)CC1,-85.2
8,COc1ccc(S(=O)(=O)N2CCOCC2)cc1NC(=O)c1ccc(-n2nc(C)cc2C)cc1,6.25
9,Cc1ccc(NC(=O)C2C(c3ccccc3)C2(Cl)Cl)c(C)c1 (centres unmarked),2.95
10,CC(C1CC1)N(Cc1ccccc1)C(=S)Nc1ccccc1Cl (centres unmarked),3.13
11,COc1ccc(CCNC(C)CCc2ccc(OC)cc2)cc1 (centres unmarked),-2.61
12,CCOC(=O)C1=C(Cc2ccc(F)cc2)C(=O)c2ccccc2C1=O,6.27
13,OCCC1CN(Cc2ccc(-n3cccn3)cc2)CCN1Cc1ccccc1 (centres unmarked),-28.5
14,Cl.O=S(=O)(c1ccc2ccccc2c1)N(CC(O)CN1CCOCC1)c1ccccc1 (centres unmarked),-21.2
15,Cc1ccc(CSCCNS(C)(=O)=O)cc1,10.9
16,Cc1ccc(NC(=O)C2CC(=O)N(CCc3ccccc3)C2)c(C)c1 (centres unmarked),2.1
17,O=C(C[n+]1cn(C(F)F)c2ccccc21)c1ccc(OC(F)F)cc1.[Br-],-53.7
18,Cc1ccc2nc3c(c(Nc4ccc5c(c4)OCCO5)c2c1)CCC3.Cl,-5.67
19,Brc1ccccc1OCCCN1CCCCCC1.O=C(O)C(=O)O,-59.2
20,Cc1ccc(NC(=O)c2nn(C34CC5CC(CC(C5)C3)C4)cc2[N+](=O)[O-])cc1,-2.47
